Most compounds without a hit are left out; they make up all but 9.2% or so of the library.
ELG1 genotox = genotoxicity induction in ELG1-luciferase HEK293T cells; Potency, µM (titrated, usually from 46 µM), hits mostly activators; HEK293T ELG1-luciferase reporter, luminescence, 16 h; AID 504466; 330,000 compounds, 1.3% hits; further: nearly all actives have a fitted effect of over 60% in size
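Screening used a luciferase reporter fused to human ELG1 in HEK293T cells. Luminescence was read on a CCD plate imager after 16 hr exposure and 30 min ONE-Glo incubation.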
FLuc counter = counter-screen for miR-21 project: firefly luciferase inhibitors or activators. P08659. purified FLuc, Km substrates, luminescence inhibition. Potency, µM (titrated, usually from 57.5 µM), actives largely listed as inhibitors. 360,000 compounds, 6.9% hits. AID 588342; further: nearly all actives have a fitted effect of over 55% in size
Target sequence (P08659 whole entry, looked up): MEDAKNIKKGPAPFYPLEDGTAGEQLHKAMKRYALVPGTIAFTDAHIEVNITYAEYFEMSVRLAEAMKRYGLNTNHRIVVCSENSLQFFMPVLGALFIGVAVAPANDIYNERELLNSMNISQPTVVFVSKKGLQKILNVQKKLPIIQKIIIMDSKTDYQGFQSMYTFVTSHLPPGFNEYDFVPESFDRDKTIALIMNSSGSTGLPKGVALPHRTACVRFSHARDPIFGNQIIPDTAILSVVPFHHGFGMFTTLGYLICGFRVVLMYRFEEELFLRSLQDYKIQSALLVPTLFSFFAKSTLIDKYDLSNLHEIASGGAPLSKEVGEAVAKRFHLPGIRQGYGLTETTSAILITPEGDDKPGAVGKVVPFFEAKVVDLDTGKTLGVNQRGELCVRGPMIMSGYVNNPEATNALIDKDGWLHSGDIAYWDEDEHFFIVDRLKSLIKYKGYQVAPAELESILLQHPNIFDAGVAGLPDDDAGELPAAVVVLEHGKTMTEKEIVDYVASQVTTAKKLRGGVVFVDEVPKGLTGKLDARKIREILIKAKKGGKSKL
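Purified P. pyralis luciferase (10nM final) with 10uM D-luciferin and 10uM ATP (Km levels) in 50mM Tris acetate pH 7.5, 10mM Mg acetate, 0.01% Tween-20, 0.05% BSA; qHTS 6-point titration, ~60 µM downward; luminescence read.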
ELG1 repair inh = ELG1-dependent DNA repair inhibition. HEK293T ELG1-luciferase reporter, luminescence, 16 h; DNA damage induced by 5-fluorouridine. Potency, µM (series often up to 46.1 µM), usual class: inhibitors. 330,000 compounds, 2.3% hits; further: nearly all actives have a fitted effect of over 55% in size
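5-Fluorouridine DNA damage + compound/DMSO, 2,000 cells/well, 16 h, 37 °C/5% CO2. ONE-Glo, 30 min RT, luminescence. Readout = decrease in reporter signal.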
Rab9 promoter act = Rab9 promoter activation | Potency, µM (titrated, usually from 9.22 µM), actives largely listed as activators | 320,000 compounds, 2.8% hits | Huh7 Rab9 promoter-luciferase reporter, luminescence, 24 h; further: nearly all actives have a fitted effect of over 60% in size
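Huh7 cells stably carrying Rab9 promoter–luciferase reporter, plated 1500 cells/well, compound added after 2 h and incubated 24 h at 37 °C; luciferase luminescence then read after 10 min with detection reagent.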
SMN2 splice up = increases expression of the SMN2 splice variant; Potency, µM (doses to about 46.1 µM), actives largely listed as activators; 210,000 compounds, 2.8% hits; AID 1458; HEK293 SMN2-luciferase splicing reporter, luminescence, 30-36 h; further: nearly all actives have a fitted effect of over 55% in size
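qHTS luciferase splicing reporter: luminescence rises when SMN2 exon 7 is included in transfected HEK293 cells. Compound exposure lasted 30-36 h at 37C, with 4.5 mM final sodium butyrate as control, followed by a ONE-Glo read.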
NPC1 prom act = NPC1 promoter activation | Huh7 NPC1 promoter luciferase reporter, 24 h | Potency, µM (top dose mostly 9.22 µM), actives largely listed as activators | 320,000 compounds, 2.4% hits; further: nearly all actives have a fitted effect of over 60% in size
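Stably transfected Huh7 (NPC1 promoter→luciferase), 1500 cells/well in Opti-MEM + 10% FBS, 2 h settle, then compound 24 h at 37 °C. Luminescence after 10 min with Amplite reagent.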
A number is an active result; [ ] = dose if it differs, or a comment. The call rests on the fitted dose curve; in most records, active means well fitted curve in the direction sought with a large enough effect; inconclusive means small, poorly fitted or top-dose-only effect, or another doubt; inactive means no such curve, though single readings can be large; an effect the other way counts as inactive or inconclusive.

Screening COc1ccc(OC)c(N=Cc2c(O)c3ccccc3oc2=O)c1 returned ELG1 genotox inactive, FLuc counter inactive, ELG1 repair inh inactive, Rab9 promoter act inactive and NPC1 prom act inactive.
For O=C(C1CCCN(S(=O)(=O)c2cccc3nsnc23)C1)N1CCc2ccccc2C1 (centres undefined) the results were ELG1 genotox inactive, FLuc counter inactive, ELG1 repair inh 16µM, Rab9 promoter act inactive, SMN2 splice up inactive and NPC1 prom act inactive.
For COCCSc1nnc(NC(=O)C(C)(C)C)s1 the results were ELG1 genotox inactive, FLuc counter 15.1µM, ELG1 repair inh inconclusive, Rab9 promoter act inconclusive and NPC1 prom act inconclusive.
For Cc1cnc(NC(=O)c2cccs2)s1 the results were ELG1 genotox inconclusive, FLuc counter 11µM, ELG1 repair inh inconclusive, Rab9 promoter act 1.4µM and NPC1 prom act inconclusive.
Screening CCCc1ncc(CN2CCC(C(=O)Nc3cccc(-c4cscn4)c3)CC2)cn1 returned ELG1 genotox inactive, FLuc counter inactive, ELG1 repair inh 8.2µM, Rab9 promoter act inactive and NPC1 prom act inactive.
Screening COc1ccccc1CNC(=O)CCC1N=C2c3ccccc3N=C(SCC(=O)Nc3ccc(N(C)C)cc3)N2C1=O (centres undefined) returned FLuc counter inactive.
Screening COc1ccccc1Nc1ccc2nonc2c1[N+](=O)[O-] returned ELG1 genotox inactive, FLuc counter inactive, ELG1 repair inh inactive, Rab9 promoter act inactive and NPC1 prom act inactive.
Screening COc1ccc(N(C(=O)COc2c(C)cccc2C)S(=O)(=O)c2ccc(Cl)cc2)cc1 returned FLuc counter inactive and SMN2 splice up inactive.
Screening Cc1ccsc1/C=N/N=C1\C(=O)Nc2ccccc21 returned ELG1 genotox inactive, FLuc counter inconclusive, ELG1 repair inh inconclusive, Rab9 promoter act inactive, SMN2 splice up inactive and NPC1 prom act inconclusive.
COc1cc(/C=C(\C#N)c2nc3ccccc3n2C)cc(OC)c1O was read as ELG1 genotox inactive, FLuc counter inconclusive, ELG1 repair inh inconclusive, Rab9 promoter act inactive, SMN2 splice up inactive and NPC1 prom act inactive.
`Cn1c(=O)c2c(nc(Sc3ncnn3CC(=O)NC3CCCCC3)n2C)n(C)c1=O` gave ELG1 genotox inactive, FLuc counter inactive, ELG1 repair inh inactive, Rab9 promoter act inactive and NPC1 prom act inactive.
For Cc1ccc2nc(SCC(=O)N3CCCC3)[nH]c2c1 the results were ELG1 genotox 3.7µM, FLuc counter 6.7µM, ELG1 repair inh inconclusive, Rab9 promoter act 1.4µM, SMN2 splice up 11µM and NPC1 prom act 2µM.
`CN(C)CC(C(=O)c1ccccc1)c1ccccc1` (centres undefined) gave ELG1 genotox inactive, FLuc counter inactive, ELG1 repair inh 16µM, Rab9 promoter act inactive, SMN2 splice up inactive and NPC1 prom act inactive.
`COCc1cc(C)nc2sc(C(=O)Nc3ccc(OC)cc3)c(N)c12` gave ELG1 genotox inconclusive, FLuc counter inconclusive, ELG1 repair inh inconclusive, Rab9 promoter act inconclusive and NPC1 prom act inactive.
For Cc1ccc(C(=O)NC(=S)Nc2ccc3c(c2)OCCO3)c(C)c1 the results were ELG1 genotox inconclusive, FLuc counter 9.53µM, ELG1 repair inh inconclusive, Rab9 promoter act inconclusive, SMN2 splice up inactive and NPC1 prom act inconclusive.
CCCn1c(=O)[nH]c(=O)c2c1nc(-c1ccccc1)n2CCN1CCOCC1 was read as ELG1 genotox inactive, FLuc counter inactive, ELG1 repair inh inconclusive, Rab9 promoter act inactive, SMN2 splice up inactive and NPC1 prom act inactive.
Cc1ccc(OCc2cc(C(=O)N3CCN(C4CCCCC4)CC3)no2)cc1C was read as ELG1 genotox inactive[9.26 µM], FLuc counter inconclusive, ELG1 repair inh inconclusive, Rab9 promoter act inactive and NPC1 prom act inactive.
Screening CS/C(N)=N/C(=S)Nc1cccc(Cl)c1 returned ELG1 genotox inactive, FLuc counter 19µM, ELG1 repair inh inconclusive, Rab9 promoter act inconclusive and NPC1 prom act inconclusive.
Screening O=C(COc1ccccc1)Nc1nc2c(s1)CCCC2 returned ELG1 genotox inconclusive, FLuc counter 13µM, ELG1 repair inh inconclusive, Rab9 promoter act inconclusive and NPC1 prom act inconclusive.
For Nc1[nH]n2c(=O)cc(-c3ccccc3)nc2c1N=Nc1ccc2c(c1)OCO2 the results were ELG1 genotox inactive, FLuc counter 5.4µM, ELG1 repair inh inactive, Rab9 promoter act inactive and NPC1 prom act inactive.
`CCN(CC)CCNC(=O)Nc1ccc2c(c1)N(Cc1ccccc1)C(=O)c1ccccc1S2` gave FLuc counter inactive and SMN2 splice up inactive.
Screening Cc1nc(Nc2ccccc2)sc1C(=O)c1ccc(F)cc1 returned ELG1 genotox inactive, FLuc counter 19µM, ELG1 repair inh inconclusive, Rab9 promoter act inconclusive and NPC1 prom act inconclusive.
Cc1ccc(-n2ncc3c2CC(C)(C)CC3NC(=O)CCc2c(C)noc2C)cc1 (centres undefined) was read as ELG1 genotox inactive, FLuc counter inactive, ELG1 repair inh inactive, Rab9 promoter act inactive and NPC1 prom act inactive.
Screening CC1CCN(C(=O)COc2cccc3c2CCN(C)C3=O)CC1 returned ELG1 genotox inactive, FLuc counter inactive, ELG1 repair inh inactive, Rab9 promoter act inactive, SMN2 splice up inactive and NPC1 prom act inactive.
`CCCNC(=O)CN1C(=O)NC(c2ccccc2)(c2ccccc2)C1=O` gave ELG1 genotox inactive, FLuc counter inactive, ELG1 repair inh inactive, Rab9 promoter act inactive and NPC1 prom act inactive.
`Cc1cc(/C=C2\C(=N)N3N=C(S(C)(=O)=O)SC3=NC2=O)c(C)n1Cc1ccccc1` gave ELG1 genotox inactive, FLuc counter 17µM, ELG1 repair inh inactive, Rab9 promoter act inactive, SMN2 splice up inactive and NPC1 prom act inactive.
`Cc1cccc(C(=O)NN/C=C/C(=O)c2ccccc2)c1` gave ELG1 genotox inactive, FLuc counter inactive, ELG1 repair inh inactive, Rab9 promoter act inactive and NPC1 prom act inactive.
`CCOC(=O)C1CCN(C(=O)COC(=O)/C=C/c2ccc([N+](=O)[O-])cc2)CC1` gave ELG1 genotox inactive and ELG1 repair inh inactive.
COc1ccc(/C=C2\SC(=N)N(c3nccs3)C2=O)cc1OC was read as ELG1 genotox inconclusive, FLuc counter 2.13µM, ELG1 repair inh inconclusive, Rab9 promoter act inactive, SMN2 splice up inactive and NPC1 prom act inactive.
CC1=CC(C)[C@H](/C=N/n2c(=O)[nH]c3c([nH]c4ccc(C)cc43)c2=O)C(C)C1 (some centres undefined) was read as ELG1 genotox inactive, FLuc counter inactive, ELG1 repair inh inactive, Rab9 promoter act inactive, SMN2 splice up inactive and NPC1 prom act inactive.
Screening O=C(O)CCSc1ccc2ccccc2n1 returned ELG1 genotox inactive, FLuc counter 24µM, ELG1 repair inh inconclusive, Rab9 promoter act inactive, SMN2 splice up inactive and NPC1 prom act inactive.
